# This is one part of a sample in which the strongest signals are shown more often than they occur.
# Legend:
# Assay in all cases: glycan array binding signal (z-score within array); higher = stronger binding
# Settings in all cases: glycan notation: IUPAC condensed, linker removed
# [1] = target: GlcNAc(a1-4)Gal(b1-4)GlcNAc(b1-3)Gal(b1-4)Glc
# Summary of the method: (§1)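 Columns mapping to the same glycan were averaged after glycan names were converted to IUPAC-condensed notation. The data come from 3228 arrays in the Consortium for Functional Glycomics database, limited to those with an available protein sequence. Binding is reported as a within-array Z-score averaged across arrays of one protein sequence and across linkers.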
# [2] = target: GlcNAc(b1-2)Man(a1-3)[GlcNAc(b1-2)Man(a1-6)]Man(b1-4)GlcNAc(b1-4)[Fuc(a1-6)]GlcNAc
# Summary of the method: as §1
# [3] = target: GlcNAc(b1-2)[GlcNAc(b1-6)]Man(a1-6)[GlcNAc(b1-2)Man(a1-3)]Man(b1-4)GlcNAc(b1-4)[Fuc(a1-6)]GlcNAc
# Summary of the method: as §1
# [4] = target: GlcNAc(b1-3)Gal(b1-4)GlcNAc(b1-2)Man(a1-3)[GlcNAc(b1-3)Gal(b1-4)GlcNAc(b1-2)Man(a1-6)]Man(b1-4)GlcNAc(b1-4)[Fuc(a1-6)]GlcNAc
# Summary of the method: as §1
# [5] = target: GlcNAc(b1-3)Gal(b1-4)GlcNAc(b1-3)Gal(b1-4)GlcNAc
# Summary of the method: as §1
# [6] = target: GlcNAc(b1-3)Gal(b1-4)GlcNAc(b1-3)Gal(b1-4)GlcNAc(b1-3)Gal(b1-4)GlcNAc(b1-3)Gal(b1-4)GlcNAc(b1-2)Man(a1-3)[GlcNAc(b1-3)Gal(b1-4)GlcNAc(b1-3)Gal(b1-4)GlcNAc(b1-3)Gal(b1-4)GlcNAc(b1-3)Gal(b1-4)GlcNAc(b1-2)Man(a1-6)]Man(b1-4)GlcNAc(b1-4)[Fuc(a1-6)]GlcNAc
# Summary of the method: as §1
# GlcNAc(b1-3)GalNAc = target: GlcNAc(b1-3)GalNAc
# Summary of the method: as §1
# [7] = target: GlcNAc(b1-4)GlcNAc(b1-4)GlcNAc
# Summary of the method: as §1
# [8] = target: Kdn(a2-3)Gal(b1-4)[Fuc(a1-3)]GlcNAc
# Summary of the method: as §1
# [9] = target: Man(a1-2)Man(a1-3)[Man(a1-2)Man(a1-6)]Man(a1-6)[Man(a1-2)Man(a1-2)Man(a1-3)]Man
# Summary of the method: as §1
# [10] = target: Man(a1-2)Man(a1-3)[Man(a1-6)]Man(a1-6)[Man(a1-2)Man(a1-3)]Man(b1-4)GlcNAc(b1-4)GlcNAc
# Summary of the method: as §1
# [11] = target: Man(a1-3)[Man(a1-6)]Man(b1-4)GlcNAc(b1-4)[Fuc(a1-6)]GlcNAc
# Summary of the method: as §1
# [12] = target: Neu5Ac(a2-3)Gal(b1-4)GlcNAc(b1-2)Man(a1-3)[GlcNAc(b1-4)][Neu5Ac(a2-3)Gal(b1-4)GlcNAc(b1-2)Man(a1-6)]Man(b1-4)GlcNAc(b1-4)GlcNAc
# Summary of the method: as §1
# [13] = target: Neu5Ac(a2-3)Gal(b1-4)GlcNAc(b1-3)Gal(b1-4)GlcNAc(b1-3)Gal(b1-4)GlcNAc
# Summary of the method: as §1
# [14] = target: Neu5Ac(a2-3)Gal(b1-4)[Fuc(a1-3)]GlcNAc(b1-6)[Gal(b1-3)]GalNAc
# Summary of the method: as §1
# [15] = target: Neu5Ac(a2-3)[GalNAc(b1-4)]Gal(b1-4)Glc
# Summary of the method: as §1
# [16] = target: Neu5Ac(a2-3)[GalNAc(b1-4)]Gal(b1-4)GlcNAc(b1-3)GalNAc
# Summary of the method: as §1
# [17] = target: Neu5Ac(a2-6)Gal(b1-3)GlcNAc(b1-3)[Gal(b1-4)GlcNAc(b1-6)]Gal(b1-4)Glc
# Summary of the method: as §1
# [18] = target: Neu5Ac(a2-6)Gal(b1-4)GlcNAc
# Summary of the method: as §1
# [19] = target: Neu5Ac(a2-6)Gal(b1-4)GlcNAc(b1-2)Man(a1-3)[Gal(b1-4)GlcNAc(b1-2)Man(a1-6)]Man(b1-4)GlcNAc(b1-4)GlcNAc
# Summary of the method: as §1
# [20] = target: Neu5Ac(a2-6)Gal(b1-4)GlcNAc(b1-2)Man(a1-3)[Man(a1-6)]Man(b1-4)GlcNAc(b1-4)GlcNAc
# Summary of the method: as §1
# [21] = target: Neu5Ac(a2-6)Gal(b1-4)GlcNAc(b1-2)Man(a1-3)[Neu5Ac(a2-6)Gal(b1-4)GlcNAc(b1-2)Man(a1-6)]Man(b1-4)GlcNAc(b1-4)[Fuc(a1-6)]GlcNAc
# Summary of the method: as §1
# [22] = target: Neu5Ac(a2-6)Gal(b1-4)GlcNAc(b1-3)Gal(b1-4)GlcNAc(b1-3)GalNAc
# Summary of the method: as §1
# [23] = target: Neu5Ac(a2-8)Neu5Ac(a2-3)Gal(b1-4)GlcNAc
# Summary of the method: as §1
# [24] = target: Neu5Gc(a2-3)Gal(b1-3)[Fuc(a1-4)]GlcNAc
# Summary of the method: as §1
# [25] = target: Neu5Gc(a2-3)Gal(b1-4)GlcNAc
# Summary of the method: as §1
binder,measurement,setting,value
"LCA (Lens culinaris), P02870 (protein) MASLQTQMISFYLIFLSILLTTIFFFKVNSTETTSFSITKFSPDQKNLIFQGDGYTTKGKLTLTKAVKSTVGRALYSTPIHIWDRDTGNVANFVTSFTFVIDAPSSYNVADEFTFFIAPVDTKPQTGGGYLGVFNSKEYDKTSQTVAVEFDTFYNAAWDPSNKERHIGIDVNSIKSVNTKSWNLQNGERANVVIAFNAATNVLTVTLTYPNSLEEENVTSYTLNEVVPLKDVVPEWVRIGFSATTGAEFAAHEVHSWSFHSELGGTSSSKQAADA",glycan array binding signal (z-score),[1],-0.135
same,glycan array binding signal (z-score),[2],5.54
same,glycan array binding signal (z-score),[3],8.45
same,glycan array binding signal (z-score),[4],5.29
same,glycan array binding signal (z-score),[5],-0.199
same,glycan array binding signal (z-score),[6],3.94
same,glycan array binding signal (z-score),GlcNAc(b1-3)GalNAc,-0.209
same,glycan array binding signal (z-score),[7],-0.184
same,glycan array binding signal (z-score),[8],-0.228
same,glycan array binding signal (z-score),[9],1.19
same,glycan array binding signal (z-score),[10],2.09
same,glycan array binding signal (z-score),[11],6.07
same,glycan array binding signal (z-score),[12],-0.262
same,glycan array binding signal (z-score),[13],-0.228
same,glycan array binding signal (z-score),[14],-0.145
same,glycan array binding signal (z-score),[15],-0.235
same,glycan array binding signal (z-score),[16],0.102
same,glycan array binding signal (z-score),[17],-0.232
same,glycan array binding signal (z-score),[18],-0.202
same,glycan array binding signal (z-score),[19],-0.188
same,glycan array binding signal (z-score),[20],-0.239
same,glycan array binding signal (z-score),[21],4.04
same,glycan array binding signal (z-score),[22],-0.224
same,glycan array binding signal (z-score),[23],-0.237
same,glycan array binding signal (z-score),[24],-0.207
same,glycan array binding signal (z-score),[25],-0.219
